This is a sample that favours compounds with a hit; in the whole collection about 4.4% have one here.
tim23-1 inh: inhibits growth of tim23-1 mutant yeast. S. cerevisiae tim23-1 growth, BacTiter-Glo luminescence, 24 h. inhibition, % at 20 µM. 1.3% of 330,000 active. AID 463212;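 active = growth inhibition of the mutant yeast at or above 50%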;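 also: temperature-sensitive mutant grown at 25 °C; plate controls were DMSO-treated mutant yeast for no effect and medium wells lacking yeast for full effect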
tim10-1 inh: tim10-1 yeast growth inhibition | S. cerevisiae tim10-1 ts strain growth, BacTiter-Glo, 24 h | inhibition, % at 20 µM | 2.2% of 330,000 active | AID 463190;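 active = inhibition of at least 40%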;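 also: mutant grown at 25 °C; 0% = DMSO wells with yeast and 100% = wells holding no yeast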
TIM10 inh: growth inhibitors of TIM10 yeast strain; S. cerevisiae TIM10 strain growth, BacTiter-Glo luminescence, 24 h; inhibition, % at 10 µM; 1.4% of 330,000 active; AID 463195;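 active = inhibition of 40% or more at the single tested concentration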;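 also: wild-type TIM10 isogenic control strain grown at permissive 25 °C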
PfHsp90 set2: inhibits growth of yeast expressing Plasmodium falciparum Hsp90; 0.32% of 310,000 active; inhibition, % at 9.4 µM; S. cerevisiae expressing PfHsp90, BacTiter-Glo ATP, 48 h; yeast lacking PDR1 and PDR3 efflux regulators; AID 504621;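 active = every replicate shows inhibition above about 80%, whatever the replicate mean, limit read from the data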;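 also: 0% = DMSO neutral controls and 100% = 20 µM radicicol positive controls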
SKKanGAS inh: SKKanGAS growth inhibition; 1.3% of 300,000 active; inhibition, % at 7.5 µM; AID 1662; S. pyogenes SKKanGAS, kanamycin growth, BacTiter-Glo, 6 h;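 active = mean replicate score, as percent of positive control median, at least 50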;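 also: strain carries kanamycin resistance gene driven by streptokinase promoter and grows in 40 µg/ml kanamycin; loss of luminescence reflects streptokinase promoter inhibition or plain growth inhibition; 0% = median of DMSO wells and 100% = positive control at its reference dose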
tim23-1 confirm: confirmation of tim23-1 mutant yeast growth inhibitors; shares compounds with tim23-1 inh; S. cerevisiae tim23-1 growth, BacTiter-Glo luminescence, 24 h; inhibition, % at 20 µM; 83% of 4,400 active; AID 463218;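 active = inhibition above about 39% in either of two replicate wells at 20 µM, limit read from the data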;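 also: temperature-sensitive tim23-1 mutant grown at 25 °C; 0% = DMSO wells with yeast and 100% = medium wells without yeast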
An asterisk follows results filed as active; . = not tested or not shown.

SMILES | tim23-1 inh | tim10-1 inh | TIM10 inh | PfHsp90 set2 | SKKanGAS inh | tim23-1 confirm
O=C(N/N=C/c1ccc([N+](=O)[O-])s1)c1ccccc1Br | 77* | -5 | 18 | 5 | 9 | 64*
COc1ccc(/C=N/n2nnnc2N)c(OC)c1 | 7 | 14 | 16 | -7 | -8 | .
O=Cc1cn(-c2ccccc2)nc1-c1cccnc1 | 62* | 28 | 40 | 1 | -3 | 57*
Cc1ccc(S(=O)(=O)NCC2(c3ccccc3)CCN(C)CC2)cc1 | 5 | 13 | -4 | 9 | 3 | .
COc1cc(OC)c(NC2c3ccccc3C(=O)N2c2cc(C)ccn2)cc1Cl (stereo unspecified) | 52* | 13 | 12 | 18 | -6 | 42*
O=[N+]([O-])c1cc(S(=O)(=O)C(F)(F)F)ccc1N1CCN(c2ccccc2)CC1 | 37 | 25 | 34 | -69 | 10 | .
COc1ccc(OCC(=O)Nc2nc3c(s2)CCCC3)cc1 | 9 | 1 | -2 | 13 | 5 | .
Cc1oc2c(cc(NS(=O)(=O)c3ccc4c5c(cccc35)C(=O)N4)c3ccccc32)c1C(=O)OC(C)C | 24 | 19 | 11 | 8 | . | .
C#CCOCCOCCOCCNc1nc(N2CCN(C(=O)[C@H](CCCCN)n3cc([C@@H](N)CO)nn3)CC2)nc(N2CCN(C(=O)[C@H](CCCCN)n3cc([C@@H](N)CC(C)C)nn3)CC2)n1 | -12 | -3 | 2 | 29 | . | .
Cc1cc(N2CCCCCC2)n2nc(C)c(-c3ccccc3)c2n1 | 57* | 30 | 38 | -1 | 5 | 51*
CC[C@H](C)Cc1cn([C@@H](CCCCNC(=O)OC(C)(C)C)C(=O)NCCCCCCCCCCC(=O)N2CCN(C(=O)OC(C)(C)C)CC2)nn1 | 14 | 8 | 1 | -5 | . | .
Cc1cccc(NC(=O)/C(C#N)=C/c2ccc(Cl)cc2)n1 | 60* | 30 | 32 | -2 | 2 | 68*
C[C@@H]1C(c2cccc(Cl)c2)=NN(c2ccc(Br)cc2)[C@H]1C(=O)N1CCOC1=O | 52* | 28 | 19 | -35 | . | 38*

Source: PubChem BioAssay (several laboratories)
